Results on 26 molecules are retold here after PubChem BioAssay (NCI).

Structures are written as SMILES. Compounds without any hit were thinned out: in the full panel of roughly 83,000, 20% have a hit.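 Assay: single dose, 48 h. Readout: percent growth (0 = no net growth; negative = cell death). Active: <10.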 Values without a mark were called inactive. Calls of active or inactive are those of the source.

The subject of this experiment is MDA-MB-468 breast. Kind of experiment: NCI-60 one-dose screen, 48 h (100 = growth as untreated, 0 = no growth, -100 = all killed). The conditions noted are these: 10 µM unless noted.
In the case of `Cc1ccc(/C=C/CC(=O)Nc2ccc(C(=O)Nc3ccc(F)cc3N)cc2)cn1`, the growth was 53.5%. Regarding `CCc1nc(N)nc(N)c1-c1ccc(Cl)cc1`, the growth was 62.5%. Take `C=C1C(=O)O[C@H]2[C@H]1CC/C(COC(=O)/C=C\C(=O)NCc1ccc(Cn3c(=O)sn(CCCCC)c3=O)cc1)=C\CC[C@@]1(C)O[C@@H]21`: the growth is 47%. Consider `O=C(NCCCCCCNC(=O)OCc1ccc2c(Cl)cc(Cl)c(O)c2n1)OCc1ccc2c(Cl)cc(Cl)c(O)c2n1`, for which the growth was -62.7% (active). Take `COc1ccc(CC(C)=C(c2ccc(OCCN3CCCCCC3)cc2)c2ccc(OCCN3CCCCCC3)cc2)cc1`: the growth is -81.2% (active). Regarding `CN(C)c1ccc(/C=N/NC(=O)CSc2nc3sc4c(c3c(=O)n2-c2ccccc2)CCCCC4)cc1`, the growth is 26.2%. Under `CC(O)CN(CC(C)O)N(CC(C)O)CC(C)O` (stereo unspecified) stands 105%; under `CN(C)c1nc(N)c2nccnc2n1`, 115%. The value for `N#CC(C#N)C(C#N)C#N` was 99.7%; that for `O=C1C2=C(Nc3cc([N+](=O)[O-])ccc3N2)OC1c1c2ccccc2cc2ccccc12` (stereo unspecified) was 37.3%; that for `COc1cc2c(cc1O)CCN1C[C@@H](CC(C)C)[C@@H](O)C[C@@H]21` was 103%. The value for `Cc1cc(C)cc(C(=O)Nc2cccc(C#Cc3cccc4[nH]nc(N)c34)c2)c1` was 43%; that for `CCCCc1nc(Cl)c(C2CC(c3ccc(S(N)(=O)=O)cc3)=NN2c2ccc(C#N)cc2)[nH]1` (stereo unspecified) was 64.5%. With `Cc1nc2c(nnn2-c2ccccc2)c2nc(-c3ccccc3)oc(=O)c12`, the growth was 110%. `CCOc1cccc(/C=N/NC(=O)c2ccc(Nc3ccnc(C(F)(F)F)c3)cc2)c1O`: the growth was -20.9% (active). As for `COc1ccc2c(c1)/C(=C1/S/C(=N/c3nnc(C)s3)NC1=O)C(=O)N2Cc1ccc(Br)cc1`, the growth is 25.8%.

With `CCCCNCC(O)c1cc2c(Cl)cc(Cl)cc2c2cc(C(F)(F)F)ccc12` (stereo unspecified), the growth is -86.2% (active). Consider `COc1cc(/C=C/c2c(C(C)=O)c(C)nc3ccccc23)cc(OC)c1OC`, for which the growth was -4.86% (active). As to `CCN(CC)Cc1cc(Nc2c3ccccc3nc3cc(Cl)ccc23)ccc1O`, the growth is -72.4% (active).

`N#C/C=C(\c1ccc([N+](=O)[O-])cc1)n1nnc2cc(Cl)c(Cl)cc21`: the growth was -47.4% (active). Turning to `COC1=CC(c2ccc[nH]2)=N/C1=C\c1[nH]c(C)c(CC(=O)OCc2ccccc2)c1CCC(=O)OCc1ccccc1`, the growth is -31.2% (active).

For `Cc1ccc(-c2[nH][nH]c(=O)c2-c2nc3ccccc3s2)cc1`, the growth is 98.1%. In the case of `Cn1cc(-c2nonc2-c2cn(C)c3ccccc23)c2ccccc21`, the growth is 30.3%.

On to `C#CCOc1ccc2ncnc(Nc3cccc(NC(=O)CCl)c3)c2c1`, for which the growth was 68.5%. For the molecule `N#Cc1c(N2CCOCC2)nc2sc3cc(Cl)ccc3n2c1=N`, the growth is 15.8%. In the case of `COc1cc(OC)c2ccc(=O)oc2c1`, the growth is 103%.
